# EPAC1 ag: agonists of human EPAC1; Potency, µM (highest dose often 154 µM), for the others: top-dose activation, hits mostly activators; EPAC1 agonist qHTS, biochemical assay; response scale: 100% = response to 6.5 mM cAMP; O95398; AID 720707; 360,000 tested, 0.073% active; note: nearly all actives have a fitted effect of over 60% in size
#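 EPAC1 100 nM, Rap1B–BODIPY-GDP 250 nM, unlabeled GDP 50 uM; compound titration; 5 min RT; kinetic read ex480/em540 at 5-min intervals ×30 min; data normalized to 6.5 mM cAMP agonist control.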
# EPAC2 antag: blocks human EPAC2 exchange factor | EPAC2 GEF exchange of Rap1B-BODIPY-GDP, fluorescence | Potency, µM (highest dose often 114 µM), for inactives: at the top dose activity, negative = inhibition, actives largely listed as inhibitors | 360,000 tested, 0.18% active | AID 720708; note: % is set by controls: 0 for no effect and ±100 for the full control effect; nearly all actives have a fitted effect of over 45% in size
# EPAC2 agonist: EPAC2 (human) agonism. EPAC2 activation, biochemical qHTS; response scale: 100% = 6.5 mM cAMP response. 360,000 tested, 0.079% active. Potency, µM (doses to about 154 µM), inactives show top-dose activation, hits mostly activators. Q8WZA2. AID 720711; note: nearly all actives have a fitted effect of over 50% in size
#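 Setup: EPAC2 100 nM, labeled Rap1B complex 250 nM, free GDP 50 uM. Compound titrations pinned in, brief spin, 5 min room temperature incubation. Kinetic fluorescence read over 30 min, normalized to 6.5 mM cAMP.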
# EPAC1 antag: antagonists of human EPAC1 | O95398 | EPAC1 GEF assay, Rap1b-BODIPY-GDP exchange fluorescence | Potency, µM (titrated, usually from 115 µM), for inactives: at the highest dose activity change, negative = inhibition, usual class: inhibitors | 360,000 tested, 0.14% active | AID 720709;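 note: plate controls were vehicle for no effect and positive control for full effect; nearly all actives have a fitted effect of over 50% in size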
# USP1 inh: USP1/UAF1 (human) deubiquitinase inhibition. 390,000 tested, 0.23% active. O94782. recombinant USP1/UAF1, Ub-Rhodamine cleavage fluorescence. Potency, µM (doses to about 57.1 µM), inactives show top-dose activity change, negative = inhibition, most hits filed as inhibitors. AID 743255; note: % is set by controls: 0 for no effect and ±100 for the full control effect; nearly all actives have a fitted effect of over 60% in size
#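 High-throughput fluorogenic screen: 1nM USP1/UAF1 complex, Ub-Rho substrate 150nM final, 50mM HEPES pH 7.8 with 0.5mM EDTA, 0.1 mg/ml BSA, 1mM TCEP and 0.01% Tween-20.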
# An asterisk follows results filed as active; ? = inconclusive; nt = no result shown; [ ] = remark or other dose. Shown are actives, neighbours in structure and some others; about 0.49% of the full set was active somewhere. Calls come from the whole dose curve; as a rule, active = well fitted curve in the direction sought with a large enough effect; inconclusive = small, poorly fitted or top-dose-only effect, or another doubt; inactive = no such curve, though single readings can be large; an effect the other way counts as inactive or inconclusive. Potency is the fitted concentration of half-maximal effect.
SMILES,EPAC1 ag,EPAC2 antag,EPAC2 agonist,EPAC1 antag,USP1 inh
CCN(CC)c1ccc(/C=C/C(=O)C2C(=O)C=C(C)OC2=O)cc1 (stereo not given),20%,104%,-6%,23%,4.5µM*
O=C(Cn1c(=O)n(Cc2ccco2)c(=O)c2cccnc21)Nc1ccccc1F,nt,nt,nt,nt,-14%
Cc1c(-n2cc(C(=O)c3cc(F)ccc3O)cc(C#N)c2=O)c(=O)n(-c2ccccc2)n1C,17%,4%,10%,-21%,-21%
Cc1csc(=O)n1CC(=O)OCC(=O)Nc1cc([N+](=O)[O-])ccc1Cl,3%,-5%,11%,11%,-3%
O=C1C(N2CCOCC2)=C(n2nnc3ccccc32)C(=O)c2ccccc21,1%,-2%,2%,-28%,14µM*
CCC1(c2ccccc2)NC(=O)N(CC(=O)Nc2ccc(OC)nc2)C1=O (stereo not given),100µM*,44%,?,113%,?
CCCCN(C)CCNC(=O)c1c(C)oc2ncnc(N3CCOCC3)c12,nt,nt,nt,nt,-6%
CS/C(Nc1cc(Cl)ccc1Cl)=C(/C#N)C(=O)c1ccco1,-9%,-4%,3%,50µM*,?
O=C(N/N=C/c1ccc(O)c(O)c1)c1ccc(CSc2cccc3cccnc23)cc1,-3%,0%,3%,35µM*,-13%
Cc1ccc(N2C(=O)[C@@H]3[C@H](C2=O)C2c4ccccc4C=CN2[C@@H]3C(=O)c2ccco2)c(C)c1 (stereo not given in full),4%,-5%,11%,?,4µM*
Oc1ccccc1-c1nc(NCc2cccnc2)c2ccccc2n1,19%,-12%,3%,-12%,-4%
COc1cc2ccccc2cc1C(=O)N1CCCC1,17%,2%,5%,1%,-11%
COc1cc(OC)c(OC)cc1/C=C1\CC(C)C/C(=C\c2cc(OC)c(OC)cc2OC)C1=O (stereo not given),-3%,1%,16%,-2%,35µM*
COc1ccc(S(=O)(=O)Nc2cc(SCC(=O)O)c(O)c3ccccc23)cc1,19%,3%,5%,79µM*,32µM*
O=C(c1ccc2c(c1)N(Cc1ccccc1F)C(=O)c1ccccc1S2(=O)=O)N1CCN(c2ccccn2)CC1,nt,nt,nt,nt,-18%
NC(=S)N=Nc1c(O)cc(O)c2[nH]c(=O)ccc12,8%,-29%,7%,50µM*,18µM*
CN(C)c1ccc(/C=C(/C(=O)c2ccc(Cl)cc2Cl)n2cncn2)cc1,100µM*,-24%,45µM*,-13%,?
CC(C)NC(=O)/C(C#N)=C\c1ccc(N(C)C)o1,-3%,-5%,1%,0%,?
[O-][n+]1cccc2cccc(O)c21,7%,9%,7%,1%,-25%
O=C1CSC(c2ccc(Cl)cc2Cl)N1c1ccccn1 (stereo not given),10%,18µM*,23%,-14%,-27%
CC(=O)c1ccc2c(c1)C1C=CCC1C(c1ccncc1)N2 (stereo not given),-2%,0%,-5%,-13%,?
COC(=O)c1c(NC(=O)/C=C/c2ccc3c(c2)OCO3)sc(C)c1C,3%,1%,6%,0%,-11%
CC1Sc2ccc(C(=O)OCc3ccccc3Cl)cc2NC1=O (stereo not given),50µM*,3%,0%,0%,-14%
Cc1cccc(OCc2ccc(-c3nc(C#N)c(N4CCC(C(N)=O)CC4)o3)o2)c1,nt,nt,nt,nt,-17%
O=C1NN(c2ccccc2)C(=O)/C1=C/c1ccc(-c2ccc(C(=O)O)cc2)o1,13%,8%,18%,-8%,-22%
SMILES,EPAC1 ag,EPAC2 antag,EPAC2 agonist,EPAC1 antag,USP1 inh
Cc1oc2c(c1C(=O)c1ccccc1)C(=O)C(=O)c1ccccc1-2,24%,?,6%,?,13µM*
O=C1C(=O)c2ccc(-c3ccccc3)cc2-c2ccccc21,-2%,-26%,25%,?,5µM*
COc1cc(C)nc(N2CCCC(C(=O)Nc3cc(Cl)ccc3OC)C2)n1 (stereo not given),12%,25µM*,-20%,2%,4%
Cc1ccc(NCc2ccccc2OCc2ccccc2F)cc1,24%,0%,16%,-13%,-9%
CC1CCc2c(sc3nc(SCC(=O)O)n(-c4ccccc4)c(=O)c23)C1 (stereo not given),?,-14%,-2%,89µM*,-18%
Cc1cc(NC(=O)Nc2nnc(N(C)Cc3ccccc3)s2)ccc1Br,nt,nt,nt,nt,32µM*
CSC1=NSC2=NC(=O)/C(=C\c3cccs3)C(=N)N12,-2%,-4%,-4%,4%,-8%
NC(=O)c1ccc(-n2nnnc2SCC(=O)c2ccc(O)c(O)c2)cc1,1%,1%,6%,?,-9%
O=C1CCCC2=C1C(c1ccc(Br)cc1)c1c([nH]c(=S)[nH]c1=O)N2 (stereo not given),1%,11%,-2%,10%,-19%
COc1ccc(-c2ncncc2-c2csc(C)n2)c(O)c1OC,4%,6%,7%,-14%,-1%
O=C1c2ccccc2C(c2nnnn2Cc2ccccc2)N1Cc1ccc(F)cc1 (stereo not given),-2%,6%,1%,-5%,nt
COc1cccc2c1-c1c(O)cccc1C2=O,13%,17%,12%,6%,-19%
O=C1CC(Cc2ccccc2)C(=O)N1CCc1ccc2c(c1)OCO2 (stereo not given),7%,11µM*,-19%,11%,-2%
N#C/C(=C/c1ccc(N2CCCCC2)o1)C(=O)Nc1ccc2ccccc2c1,24%,19%,6%,48%,34%
CC(C)c1ccc(NC(=O)c2cn(C3CCCC3)c(=O)c3c2c2ccccc2n3C)cc1,nt,nt,nt,nt,-14%
N#C/C(=C/c1ccc(N2CCCCCC2)o1)c1cccc(F)c1,13%,-1%,15%,-2%,25µM*
Nc1ccc(N2CCOCC2)c2nonc12,0%,?,14%,?,18µM*
CCN1CCN(c2oc(-c3ccc(COc4ccc(C)cc4)o3)nc2C#N)CC1,nt,nt,nt,nt,-22%
O=C1NN(c2ccc(F)c(Cl)c2)C(=O)/C1=C\c1cccc(OC(=O)c2cccs2)c1,-13%,1%,5%,35µM*,?
COc1ccc2cc(C(=O)N/N=C/c3sc4ccccc4c3O)ccc2c1,8%,-11%,-39%,35%,28µM*
CC(C)n1cc(/C=C/c2cc[n+](C)cc2)c2ccccc21,100µM*,72%,?,72%,32µM*
O=C(NCCCN1CCN(c2ccccc2F)CC1)c1sc2ncccc2c1-n1cccc1,nt,nt,nt,nt,-21%
COC(=O)c1ccc(/C=C(\C#N)C(=O)NC(C)c2ccccc2)cc1 (stereo not given),12%,1%,21%,0%,-13%
O=C1C(Cl)=C(NCCN2CCCCC2)C(=O)c2ccccc21,5%,13%,12%,-5%,18µM*
COc1cc(NC(=O)c2cc(-c3cccc(OC)c3)n[nH]2)cc(OC)c1,nt,nt,nt,nt,-16%

# High-throughput results as filed in PubChem BioAssay.
